We go through 22 compounds from PubChem BioAssay (NCATS).

Records with an inconclusive call do not appear. A number with no mark means an inactive call. The source made the active and inactive calls. The call rests on the fitted dose curve; in most records, active means well fitted curve in the direction sought with a large enough effect; inconclusive means small, poorly fitted or top-dose-only effect, or another doubt; inactive means no such curve, though single readings can be large; an effect the other way counts as inactive or inconclusive.

The nature of test [1]: BET inhibitor-based combinations targeting novel dependencies in MECOM-rearranged (r) AML: SET-2 cell line (AID 2202231). Further: nearly all actives have a fitted effect of over 35% in size.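 On viability: plate controls were DMSO treated cells for no effect and wells without cells for full effect.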 The settings on record: SET-2 AML cells viability, CellTiter-Glo luminescence, 48 h; viability: active compounds read low, concentration not given here. In a few lines:
(§1)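 Viability of cells (500 per well) is scored by luminescent CellTiter-Glo at 48 hr post-dosing. Eleven-point titrations are normalized to DMSO and empty controls and reduced to AUC values.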

A short description of test [2]: BET inhibitor-based combinations targeting novel dependencies in MECOM-rearranged (r) AML: MV-4-11 cell line (AID 2202233). Further: nearly all actives have a fitted effect of over 45% in size. The procedure, abridged:
(§2)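 Using pin-tool transfer, drugs were added in 11 doses to cells (500/well), incubated 48 hr, and assessed with CellTiter-Glo. Z-AUC is a mean-centring transformation applied separately to each screened line.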

The nature of test [3]: BET inhibitor-based combinations targeting novel dependencies in MECOM-rearranged (r) AML: HNT-34 cell line (AID 2202234). Further: nearly all actives have a fitted effect of over 35% in size. The procedure, abridged:
as §2

The nature of test [4]: BET inhibitor-based combinations targeting novel dependencies in MECOM-rearranged (r) AML: UCSD-AML1 cell line (AID 2202235). Further: nearly all actives have a fitted effect of over 40% in size. The procedure, abridged:
as §2

Test [5] is described as follows: BET inhibitor-based combinations targeting novel dependencies in MECOM-rearranged (r) AML: AML-191 cell line (AID 2202236; further: nearly all actives have a fitted effect of over 35% in size). The procedure, abridged:
as §1

Test [6] is described as follows: BET inhibitor-based combinations targeting novel dependencies in MECOM-rearranged (r) AML: AML-194 cell line (AID 2202237; further: nearly all actives have a fitted effect of over 40% in size). In a few lines:
as §1

As a reminder, the viability is a read-out of living cells in per cent, often relative to untreated cells.
Potency means the concentration at half of the fitted maximal effect.

For the compound `Clc1ccc(-c2nc3sccn3c2/C=N/OCc2ccc(Cl)c(Cl)c2)cc1`, in test [1], the viability is 112%. Besides, the Potency result in test [2], in test [3], in test [4], in test [5] and in test [6] was “inactive” each time.
On to `CO[C@H]1O[C@@H]2O[C@@]3(C)CC[C@H]4[C@H](C)CC[C@@H]([C@H]1C)[C@@]24OO3`, for which the Potency in test [1] is 20900 nM (active); in test [2] it was 4170 nM (active); in test [5], 16600 nM (active). In test [4], the Potency result was “inactive”.
As to `COc1ccc(C(=O)N2CCN(C(=O)/C=C/c3ccc(Br)cc3)CC2)cc1`, the viability in test [1] was 111%. In addition, in test [2], the Potency was 11800 nM (active). The Potency entry in test [4], in test [5] and in test [6] was “inactive” in each case.
With `O=c1sn(-c2cccc3ccccc23)c(=O)n1Cc1ccccc1`, the viability in test [1] is 92.2%. Further, the Potency in test [2] is 11800 nM (active); in test [6] it was 14800 nM (active). Besides, in test [3], the Potency result is “inactive”.
On to `O=C(Nc1ccccc1)Nc1ccc(-c2ccc(C(=O)[C@@H]3CCC[C@H]3C(=O)O)cc2)cc1`, for which, in test [1], the viability was 105%. For the same compound, the Potency result in test [2], in test [3], in test [5] and in test [6] was “inactive” each time.
With `CC#Cc1cncc(-c2ccc3c(c2)[C@@]2(N=C(C)C(N)=N2)C2(CCC(OC)CC2)C3)c1` (stereo not given in full), the viability in test [1] was 107%. For the same compound, the Potency in test [2] was 18600 nM (active). Further, the Potency result in test [3] and in test [6] was “inactive” throughout.
On to `CN(C)CC[C@H](CSc1ccccc1)Nc1ccc(S(=O)(=O)NC(=O)c2ccc(N3CCN(Cc4ccccc4-c4ccc(Cl)cc4)CC3)cc2)cc1[N+](=O)[O-]`, for which the Potency was 10500 nM (active) in test [1]; 263 nM (active) in test [2]; 1860 nM (active) in test [3]; 2950 nM (active) in test [4]; 2350 nM (active) in test [5]; 1860 nM (active) in test [6].
As to `C[C@@H](Oc1cc(C(=O)Nc2ccc(C(=O)N3CCN(C)CC3)cc2)nnc1N)c1c(Cl)ccc(F)c1Cl`, the Potency was 18600 nM (active) in test [1]; 1660 nM (active) in test [2]; 1180 nM (active) in test [3]; 1180 nM (active) in test [4]; 934 nM (active) in test [5]; 934 nM (active) in test [6].
Regarding `CC1=C(/C=C/C(C)=C/C=C/C(C)=C/C=C/C=C(C)/C=C/C=C(C)/C=C/C2=C(C)CCCC2(C)C)C(C)(C)CCC1`, the viability in test [1] is 103%. The Potency in test [2] was 23500 nM (active). Moreover, the Potency result in test [4], in test [5] and in test [6] was “inactive” each time.
`O=C(NCc1ccccc1)[C@H](Cc1ccccc1)NC(=O)[C@H]1O[C@@H]1C(=O)NCCc1ccc(O)cc1`: the viability in test [1] is 105%. Further, the Potency in test [2] is 23500 nM (active). Besides, the Potency result in test [4], in test [5] and in test [6] was “inactive” each time.
Regarding `CCC(=C/[C@H](C)C/C=C/C(C)=C/[C@@H](C)C(=O)[C@@H](C)[C@H](O)[C@@H](C)C/C(C)=C/C(=O)O)/C=C/[C@@H]1OC(=O)C=C[C@@H]1C`, the Potency in test [1] was 7.4 nM (active); in test [2], 3 nM (active); in test [3], 3.7 nM (active); in test [4], 3.3 nM (active); in test [5], 3 nM (active); in test [6], 1.9 nM (active).
Take `O=C(O)/C=C/c1ccc(Cn2ccnc2)cc1`: in test [1], the viability is 125%. Also, the Potency result in test [2], in test [3], in test [4] and in test [6] was “inactive” in each case.
Regarding `CCOc1cc(/C=C2/C(=O)N(c3ccccc3)N=C2C)cc(Cl)c1OCC(=O)OC`, the viability in test [1] was 103%. The Potency in test [2] was 20900 nM (active). The Potency entry in test [3], in test [4], in test [5] and in test [6] was “inactive” in each case.
In the case of `COC(=O)[C@H](CCCN=C(N)N)NS(=O)(=O)c1ccc(C)cc1`, the viability in test [1] was 112%. In addition, the Potency result in test [2], in test [3], in test [4], in test [5] and in test [6] was “inactive” in each case.
For the compound `C=C1[C@H](OC(=O)/C=C(\C)CC)C[C@@H](C(C)C)[C@@H]2[C@H]([C@@H](C)OC(C)=O)C(=O)C[C@@H]12`, the Potency in test [1] is 16600 nM (active); in test [2], 18600 nM (active). Moreover, the Potency entry in test [4] is “inactive”.
For `O=C1OC2(CCC(C(=O)Nc3ccn(-c4ccccc4F)n3)CC2)c2cnccc21` (stereo not given), the viability in test [1] was 90.4%. Moreover, the figures for the Potency in test [2] and in test [5] were 3320 nM (active) and 18600 nM (active), respectively. Further, the Potency entry in test [4] was “inactive”.
For the compound `O=C(c1ccc(Nc2nc(C3CC3)cn3c(-c4cn[nH]c4)cnc23)c(F)c1)N1CCOCC1`, the viability in test [1] was 57.2%. The Potency was 1180 nM (active) in test [2], 5250 nM (active) in test [3] and 20900 nM (active) in test [5].
In the case of `Nc1ccn([C@@H]2O[C@H](CO)[C@@H](O)[C@H]2O)c(=O)n1`, in test [1], the viability is 117%. Besides, the Potency in test [2] is 16600 nM (active). Besides, the Potency result in test [3], in test [4], in test [5] and in test [6] was “inactive” in each case.
In the case of `O=c1oc2cc(O)ccc2s1`, in test [1], the viability is 106%. The Potency entry in test [2], in test [3], in test [4], in test [5] and in test [6] was “inactive” in each case.
Regarding `CCN(C(=O)c1ccccc1OC)c1cc2c(cc1N1CCNC[C@H]1C)n(C)c(=O)n2C`, the viability in test [1] is 119%. Also, the Potency result in test [2], in test [3], in test [4] and in test [6] was “inactive” in each case.
Regarding `Cc1ccc(NC(=O)[C@H]2CCCN(C(=O)c3c(C)cccc3F)[C@H]2c2ccc(NC3CCCC3)cc2)cc1C(F)(F)F`, the viability in test [1] is 94.7%. The Potency result in test [2], in test [4], in test [5] and in test [6] was “inactive” each time.
`CC(C)(C)c1nc2c3cc[nH]c(=O)c3c3cc(F)ccc3c2[nH]1`: the Potency in test [1] was 1180 nM (active); in test [2], 1180 nM (active); in test [4], 235 nM (active); in test [5] it was 662 nM (active).
